Measurements reported in PubChem BioAssay (Tox21).
Values without a mark were called inactive. Results filed as inconclusive are left out. A call without a number means that no potency is given here. Activity calls are given as the source filed them. Unless noted, calls follow the shape of the full dose curve.

What was measured:
[1] = Nuclear factor erythroid 2-related factor 2/antioxidant responsive element (Nrf2/ARE) small molecule agonists: luciferase reporter gene qHTS assay in human keratinocytes (AID 1919969); conditions: KeratinoSens HaCaT ARE-luciferase, luminescence, 24 h; series mostly up to 92.4 µM; also: nearly all actives have a fitted effect of over 35% in size; also: potency is read from the fitted curve at half-maximal effect
[2] = target: Gonadotropin-releasing hormone receptor (Homo sapiens) (UniProt P30968); test: Human gonadotropin-releasing hormone receptor (GnRHR) small molecule agonists, calcium flux assay in GnRHR-HEK293 cells (AID 1920063); conditions: calcium flux fluorescence, agonist mode; series mostly up to 57.6 µM; also: nearly all actives have a fitted effect of over 35% in size
Gonadotropin-releasing hormone receptor (Homo sapiens), sequence (P30968 whole entry, looked up): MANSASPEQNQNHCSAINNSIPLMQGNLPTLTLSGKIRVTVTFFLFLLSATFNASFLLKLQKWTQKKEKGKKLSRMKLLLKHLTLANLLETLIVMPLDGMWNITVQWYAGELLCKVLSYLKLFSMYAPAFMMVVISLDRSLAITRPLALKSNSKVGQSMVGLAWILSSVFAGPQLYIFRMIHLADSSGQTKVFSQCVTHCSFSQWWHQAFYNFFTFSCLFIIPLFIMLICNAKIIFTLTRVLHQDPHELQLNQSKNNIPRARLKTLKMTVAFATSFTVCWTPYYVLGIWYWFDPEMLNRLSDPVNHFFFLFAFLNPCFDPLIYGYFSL
Outline: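 We seeded human GnRHR-expressing HEK293 cells for 18 hours, loaded them with calcium dye for an hour at 37 C, added test compounds, and recorded fluorescence intensity kinetically for three minutes.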

[3] = target: KiSS-1 receptor (Homo sapiens) (UniProt Q969F8); test: Human kisspeptin (KISS1R) small molecule agonists, calcium flux assay in KISS1R-HEK293 cells (AID 1920064; active = well fitted activation curve with a large enough effect in the repeat runs); conditions: KISS1R-HEK293, calcium flux fluorescence, agonist; series mostly up to 76.8 µM
KiSS-1 receptor (Homo sapiens), sequence (Q969F8 whole entry, looked up): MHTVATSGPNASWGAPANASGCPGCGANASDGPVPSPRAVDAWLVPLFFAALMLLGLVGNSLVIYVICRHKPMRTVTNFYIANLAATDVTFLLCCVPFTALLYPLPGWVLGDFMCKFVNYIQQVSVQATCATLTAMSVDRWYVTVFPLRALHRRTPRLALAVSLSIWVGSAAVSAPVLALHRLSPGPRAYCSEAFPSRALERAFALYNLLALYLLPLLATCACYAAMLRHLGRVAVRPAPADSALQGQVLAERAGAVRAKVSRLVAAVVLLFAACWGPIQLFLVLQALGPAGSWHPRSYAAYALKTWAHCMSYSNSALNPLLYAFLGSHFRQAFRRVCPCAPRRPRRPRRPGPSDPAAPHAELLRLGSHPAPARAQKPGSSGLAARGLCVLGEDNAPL
Outline: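 Kinetic calcium assay, 1 s sampling over 3 min at Ex/Em 480/540, in HEK293 cells engineered with human KISS1R; compounds delivered in DMSO after 1 h dye loading.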

[4] = G protein-coupled receptor (GPCR) small molecule agonists, calcium flux assay: HEK293 wild type cell line counter screen (AID 1920065); conditions: HEK293 WT calcium flux, fluorescence, agonist mode; series mostly up to 57.6 µM
Outline: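 Calcium-sensitive dye, loaded 1 h at 37 C into cells cultured 18 h, reports compound-evoked calcium release as fluorescence (Ex/Em 480/540), measured over 3 min. Agonist mode; 15-point titrations, triplicate.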

[5] = p53 small molecule agonists, cell-based qHTS assay with human liver microsomes (AID 1963577); conditions: HCT-116 p53RE-bla with human liver microsomes, ratio, 16 h; series mostly up to 66 µM
Outline: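 Fluorescence of the beta-lactamase reporter in p53RE-bla cells, detected with LiveBLAzer substrate (2 h, room temperature, dark), served as the read-out after 16 h compound exposure at 37 C with human liver microsomes and NADPH, each 0.5 mg/mL final.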

[6] = p53 small molecule agonists, cell-based qHTS assay with rat liver microsomes (AID 1963578); conditions: HCT-116 p53RE-bla, beta-lactamase ratio, 16 h; series mostly up to 66 µM
Outline: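 Cells carrying a p53 response element–beta-lactamase reporter were plated and rested 5 h, then dosed with compound in DMSO plus rat liver microsomes and NADPH, each at 0.5 mg/mL final. After 16 h at 37 C, LiveBLAzer substrate was added for 2 h.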

[7] = p53 small molecule agonists, cell-based qHTS assay with human liver microsomes: qHTS cell viability counter screen (AID 1963579); conditions: p53RE-bla HCT-116 viability, ATP luminescence, 16 h, HLM; series mostly up to 66 µM; also: nearly all actives have a fitted effect of over 45% in size
Outline: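 Cytotoxicity counter screen: p53RE-bla, 4,000 cells/well; 5 h settle, 37 C/5% CO2; cpd + HLM 0.5 mg/mL + NADPH 0.5 mg/mL (final); 16 h, 37 C; CellTiter-Glo, 30 min RT, luminescence.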

[8] = p53 small molecule agonists, cell-based qHTS assay with rat liver microsomes: qHTS cell viability counter screen (AID 1963580); conditions: p53RE-bla HCT-116 + rat microsomes, ATP viability, 16 h; series mostly up to 66 µM; also: nearly all actives have a fitted effect of over 45% in size
Outline: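 Viability is assessed in parallel with the p53 reporter read: HCT-116 p53RE-bla cells receive compounds plus rat microsomes and NADPH (0.5 mg/mL final apiece), incubate 16 h at 37 C, and then CellTiter-Glo luminescence is recorded.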

[9] = p53 small molecule agonists, cell-based qHTS assay: qHTS cell viability counter screen (AID 1963581); conditions: p53RE-bla HCT-116 viability, ATP luminescence, 16 h; series mostly up to 66 µM; also: nearly all actives have a fitted effect of over 45% in size
Outline: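 Following 5 h attachment, HCT-116 p53RE-bla cells took up compound for 16 h at 37 C; the reporter was read with B/G FRET substrate (2 h RT), and viability then via CellTiter-Glo ATP luminescence.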

[10] = p53 small molecule agonists, cell-based qHTS assay (AID 1963582; active = well fitted activation curve with a large enough effect in the signal ratio in the repeat runs, not every such curve was filed as active; the % refers to the signal ratio); conditions: HCT-116 p53RE-bla reporter, beta-lactamase FRET ratio, 16 h; series mostly up to 66 µM
Outline: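 In this cell-based concentration-response screen, a p53 response element drives beta-lactamase; cells received DMSO-borne compounds after 5 h culture and were incubated a further 16 h before FRET substrate development.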

[11] = target: 5-hydroxytryptamine receptor 2A (Homo sapiens) (UniProt P28223); test: 5-hydroxytryptamine receptor 2A (HTR2A) small molecule antagonists, cell-based qHTS assay (AID 1963586); conditions: HTR2A-CHO cells, DOI-induced calcium flux, fluorescence; series mostly up to 61.5 µM; also: nearly all actives have a fitted effect of over 45% in size; also: potency is read from the fitted curve at half-maximal effect
5-hydroxytryptamine receptor 2A (Homo sapiens), sequence (P28223 whole entry, looked up): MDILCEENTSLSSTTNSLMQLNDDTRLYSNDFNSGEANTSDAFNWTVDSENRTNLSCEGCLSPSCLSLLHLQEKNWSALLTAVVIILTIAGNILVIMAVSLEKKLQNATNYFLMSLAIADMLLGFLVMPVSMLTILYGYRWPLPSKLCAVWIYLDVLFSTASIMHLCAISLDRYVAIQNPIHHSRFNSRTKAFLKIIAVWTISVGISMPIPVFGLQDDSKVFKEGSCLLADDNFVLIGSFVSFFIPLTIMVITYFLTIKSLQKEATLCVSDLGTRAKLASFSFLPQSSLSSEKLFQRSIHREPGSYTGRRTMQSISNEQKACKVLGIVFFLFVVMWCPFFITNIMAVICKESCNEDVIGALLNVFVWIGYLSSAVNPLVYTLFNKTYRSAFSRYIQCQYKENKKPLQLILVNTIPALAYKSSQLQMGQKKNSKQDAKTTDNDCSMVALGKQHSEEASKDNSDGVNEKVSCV
Outline: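 Antagonist-mode intracellular calcium assay: DOI (4 nM) added after 5 min compound pre-incubation at room temperature to dye-loaded HTR2A-CHO cells. Fluorescence followed for 3 min, sampled every second.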

[12] = target: 5-hydroxytryptamine receptor 2A (Homo sapiens) (UniProt P28223); test: 5-hydroxytryptamine receptor 2A (HTR2A) small molecule agonists, cell-based qHTS assay (AID 1963587); conditions: HTR2A-CHO cells, calcium flux fluorescence, agonist mode; series mostly up to 76.8 µM; also: nearly all actives have a fitted effect of over 30% in size; also: potency is read from the fitted curve at half-maximal effect
Outline: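 CHO cells stably expressing human HTR2A, plated 18 h, loaded with calcium dye 1 h at 37 C. Agonist mode: compounds added and intracellular calcium fluorescence recorded kinetically for 2 min at 1 sec intervals.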

[13] = target: Muscarinic acetylcholine receptor M1 (Homo sapiens) (UniProt P11229); test: Cholinergic receptor muscarinic 1 (CHRM1) small molecule antagonists, cell-based qHTS assay (AID 1963588); conditions: CHRM1-CHO antagonist mode, calcium flux fluorescence; series mostly up to 61.5 µM; also: nearly all actives have a fitted effect of over 40% in size; also: potency is read from the fitted curve at half-maximal effect
Muscarinic acetylcholine receptor M1 (Homo sapiens), sequence (P11229 whole entry, looked up): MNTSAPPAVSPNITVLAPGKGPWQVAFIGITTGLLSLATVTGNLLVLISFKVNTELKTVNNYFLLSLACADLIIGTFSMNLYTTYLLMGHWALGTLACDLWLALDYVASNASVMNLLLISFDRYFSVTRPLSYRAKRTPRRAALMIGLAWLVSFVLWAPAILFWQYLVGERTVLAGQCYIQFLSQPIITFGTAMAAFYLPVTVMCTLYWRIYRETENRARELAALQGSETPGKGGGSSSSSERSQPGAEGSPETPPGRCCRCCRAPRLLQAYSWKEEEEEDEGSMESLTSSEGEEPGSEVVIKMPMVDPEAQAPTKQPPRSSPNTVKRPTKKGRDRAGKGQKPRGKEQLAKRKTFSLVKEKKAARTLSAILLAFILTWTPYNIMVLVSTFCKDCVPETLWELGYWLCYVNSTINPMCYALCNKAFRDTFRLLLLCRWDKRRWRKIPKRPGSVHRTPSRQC
Outline: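 CHRM1-CHO calcium-flux assay, antagonist mode. Cells were seeded 18 h, dye-loaded 1 h at 37 C and given compound for 5 min at RT, then acetylcholine was added at 50nM. FDSS fluorescence was read 3 min; 15 concentrations, three runs.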

[14] = target: Muscarinic acetylcholine receptor M1 (Homo sapiens) (UniProt P11229); test: Cholinergic receptor muscarinic 1 (CHRM1) small molecule agonists, cell-based qHTS assay (AID 1963589); conditions: CHRM1-CHO cells, agonist mode, calcium flux fluorescence; series mostly up to 76.8 µM; also: nearly all actives have a fitted effect of over 35% in size
Outline: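 Measures agonist-induced intracellular calcium rise. Stable human CHRM1 CHO line, 1 h dye load at 37 C, compounds from DMSO, kinetic fluorescence read.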

[15] = cAMP Responsive Elements (CRE) small molecule agonists, cell-based qHTS assay (AID 1963590); conditions: CRE-bla HEK293T, beta-lactamase FRET ratio, 3 h; series mostly up to 92.4 µM
Outline: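 A CRE-responsive beta-lactamase reporter in HEK 293T cells was used. Treatment ran 3 h at 37 C; detection used LiveBLAzer B/G FRET substrate for 2 h at room temperature.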

[16] = target: Beta-2 adrenergic receptor (Homo sapiens) (UniProt P07550); test: Adrenergic beta2 receptor (ADRB2) small molecule antagonists, cell-based qHTS assay (AID 1963592); conditions: CHO-ADRB2 cells, isoproterenol-stimulated cAMP HTRF ratio, 0.5 h; series mostly up to 92.4 µM; also: nearly all actives have a fitted effect of over 50% in size; also: potency is read from the fitted curve at half-maximal effect
Beta-2 adrenergic receptor (Homo sapiens), sequence (P07550 whole entry, looked up): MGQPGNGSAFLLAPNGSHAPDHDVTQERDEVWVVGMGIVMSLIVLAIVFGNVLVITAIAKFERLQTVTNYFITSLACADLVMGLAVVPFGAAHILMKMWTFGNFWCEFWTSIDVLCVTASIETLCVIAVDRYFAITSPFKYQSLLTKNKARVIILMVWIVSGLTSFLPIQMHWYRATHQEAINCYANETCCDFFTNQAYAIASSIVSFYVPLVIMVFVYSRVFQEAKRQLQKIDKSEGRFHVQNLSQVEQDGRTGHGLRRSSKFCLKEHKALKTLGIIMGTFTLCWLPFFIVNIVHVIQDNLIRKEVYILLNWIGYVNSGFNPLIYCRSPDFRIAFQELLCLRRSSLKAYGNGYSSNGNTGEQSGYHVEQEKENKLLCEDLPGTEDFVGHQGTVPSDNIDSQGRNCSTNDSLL
Outline: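 Cells (CHO, stable ADRB2 overexpression) incubated 18-20hr at 37C; compounds added from DMSO; agonist mix (1nM isoproterenol, 100uM IBMX, 25uM Ro-20-1724) added; 0.5hr RT; d2-cAMP and anti-cAMP-cryptate added; 1hr RT; 665/615 nm read.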

[17] = target: D(2) dopamine receptor (Homo sapiens) (UniProt P14416); test: Dopamine D2 receptor (DRD2) small molecule agonists, cell-based qHTS assay (AID 1963594); conditions: HEK293-DRD2 cAMP HTRF, agonist mode, 30 min; series mostly up to 92.4 µM; also: nearly all actives have a fitted effect of over 35% in size
D(2) dopamine receptor (Homo sapiens), sequence (P14416 whole entry, looked up): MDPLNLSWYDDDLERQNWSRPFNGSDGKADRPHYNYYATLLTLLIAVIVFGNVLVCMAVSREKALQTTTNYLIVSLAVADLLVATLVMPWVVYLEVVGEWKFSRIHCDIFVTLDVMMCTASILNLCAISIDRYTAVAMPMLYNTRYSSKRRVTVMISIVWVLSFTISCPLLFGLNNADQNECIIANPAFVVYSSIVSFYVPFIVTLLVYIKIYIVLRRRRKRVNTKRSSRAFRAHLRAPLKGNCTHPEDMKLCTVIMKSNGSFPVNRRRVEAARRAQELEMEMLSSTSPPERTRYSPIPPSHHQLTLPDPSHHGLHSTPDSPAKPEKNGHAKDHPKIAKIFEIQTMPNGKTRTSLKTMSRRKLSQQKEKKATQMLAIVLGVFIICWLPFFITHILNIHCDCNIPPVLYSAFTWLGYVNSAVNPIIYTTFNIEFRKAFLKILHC
Outline: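 HEK293 cells stably expressing human DRD2, pre-treated with PDE inhibitor Ro20-1724 (0.1 mM final) and compound 10 min at room temperature, then stimulated with NKH477 (200nM […]) for 30 min. cAMP read by HTRF (665/620 nm).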

[18] = target: D(2) dopamine receptor (Homo sapiens) (UniProt P14416); test: Dopamine D2 receptor (DRD2) small molecule antagonists, cell-based qHTS assay (AID 1963595; active = well fitted inhibition curve with a large enough effect in the signal ratio in the repeat runs, with a control signal flat; the % refers to the signal ratio; also: potency is read from the fitted curve at half-maximal effect); conditions: HEK293-DRD2 cAMP HTRF antagonist mode; series mostly up to 92.4 µM
Outline: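 In this cell-based antagonist screen, compounds act for 10 min at room temperature before a 30 min challenge with 12 nM quinpirole and 200 nM NKH477. cAMP is quantified by HTRF competition in DRD2-HEK293 cells containing 0.1 mM Ro20-1724.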

[19] = cAMP Responsive Elements (CRE) small molecule antagonists, cell-based qHTS assay (AID 1963591; active = well fitted inhibition curve with a large enough effect in the signal ratio in the repeat runs, not every such curve was filed as active; the % refers to the signal ratio); conditions: CRE-bla HEK293T, beta-lactamase FRET ratio; series mostly up to 92.4 µM
Outline: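 HEK293T cells carrying a CRE-driven beta-lactamase reporter receive compound and NKH477 (0.25 uM final) for 3 h. Fluorescence from LiveBLAzer B/G FRET substrate is read after 2 h at room temperature.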

[20] = target: Beta-2 adrenergic receptor (Homo sapiens) (UniProt P07550); test: Adrenergic beta2 receptor (ADRB2) small molecule agonists, cell-based qHTS assay (AID 1963593); conditions: CHO-ADRB2 cells, cAMP HTRF, 30 min; series mostly up to 92.4 µM;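 also: CHO cells stably overexpressing human ADRB2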
Outline: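 CHO cells stably over-expressing ADRB2 were plated overnight at 37C, then dosed with compounds plus a stimulation mix containing 100uM IBMX and 25uM Ro-20-1724 for 0.5hr at room temperature. cAMP was measured by HTRF competition, 1hr.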

SMILES	Potency [1]	Potency [2]	Potency [3]	Potency [4]	Potency [5]	Potency [6]	Potency [7]	Potency [8]	Potency [9]	Potency [10]	Potency [11]	Potency [12]	Potency [13]	Potency [14]	Potency [15]	Potency [16]	Potency [17]	Potency [18]	Potency [19]	Potency [20]
CC1(O)CSC(C)(O)CS1 (stereo unspecified)	30.6 µM (active)	inactive	inactive	inactive	inactive	inactive	inactive	inactive	inactive	inactive	inactive	inactive	inactive	inactive	inactive	inactive	inactive	–	–	–
OCCN1CCN(CC/C=C2/c3ccccc3Sc3ccc(C(F)(F)F)cc32)CC1	inactive	inactive	inactive	inactive	inactive	inactive	inactive	inactive	inactive	inactive	130 nM (active)	–	3.65 µM (active)	inactive	–	inactive	–	168 nM (active)	–	–
c1ccc(OCc2ccc(CCCN3CCOCC3)cc2)cc1	inactive	inactive	inactive	inactive	inactive	inactive	inactive	inactive	inactive	–	20500 nM (active)	inactive	2.05 µM (active)	inactive	inactive	inactive	inactive	inactive	–	–
Cc1onc(-c2c(Cl)cccc2Cl)c1C(=O)N[C@@H]1C(=O)N2[C@@H]1SC(C)(C)[C@@H]2C(=O)O	inactive	inactive	inactive	inactive	inactive	inactive	inactive	inactive	inactive	inactive	inactive	inactive	inactive	inactive	inactive	inactive	inactive	inactive	inactive	inactive
CCC(=O)OCCc1ccccc1	inactive	inactive	inactive	inactive	inactive	inactive	inactive	inactive	inactive	inactive	inactive	inactive	inactive	inactive	inactive	inactive	–	inactive	–	–
CCCCC/C=C\C=C\C(=O)OCC	25.4 µM (active)	inactive	inactive	inactive	inactive	inactive	inactive	inactive	inactive	inactive	–	–	inactive	inactive	–	inactive	inactive	inactive	–	inactive
C[C@]12CC[C@@H]3c4ccc(O)cc4CC[C@H]3[C@@H]1CC[C@@H]2OC(=O)CCC1CCCC1	inactive	inactive	inactive	inactive	inactive	inactive	inactive	inactive	inactive	inactive	inactive	inactive	inactive	inactive	inactive	inactive	inactive	inactive	inactive	inactive
C=CCN1C[C@H](C(=O)N(CCCN(C)C)C(=O)NCC)C[C@@H]2c3cccc4[nH]cc(c34)C[C@H]21	inactive	inactive	inactive	inactive	inactive	inactive	inactive	inactive	inactive	inactive	0.6 nM (active)	1.9 nM (active)	–	inactive	inactive	inactive	–	inactive	–	inactive
COc1cc2nc(N3CCN(C(=O)C4COc5ccccc5O4)CC3)nc(N)c2cc1OC (stereo unspecified)	inactive	inactive	inactive	inactive	inactive	inactive	inactive	inactive	inactive	inactive	–	–	–	–	inactive	26.6 µM (active)	–	inactive	–	–
CC(=O)Oc1ccc([N+](=O)[O-])cc1CCl	27.3 µM (active)	inactive	inactive	inactive	inactive	inactive	inactive	inactive	inactive	inactive	inactive	inactive	inactive	inactive	inactive	–	inactive	inactive	inactive	inactive
O=C(CCCCCCC(=O)Nc1ccccc1)NO	8.41 µM (active)	inactive	inactive	inactive	inactive	inactive	inactive	inactive	inactive	inactive	inactive	inactive	–	inactive	inactive	inactive	inactive	–	–	–
CC(C)(C)c1cc(CO)cc(C(C)(C)C)c1O	–	–	–	inactive	–	inactive	inactive	–	–	inactive	inactive	inactive	–	inactive	–	inactive	inactive	inactive	–	–
O=C(c1ccc(F)cc1)C1CCN(CCn2c(=S)[nH]c3ccccc3c2=O)CC1	23.7 µM (active)	inactive	inactive	inactive	inactive	inactive	inactive	inactive	inactive	inactive	–	–	–	inactive	–	29.8 µM (active)	inactive	–	–	–
C[C@@H]1C[C@H]2O[C@@]3(O[C@@H]2C(C)(C)O)[C@H](O)[C@@]2(C)[C@@H]4CC[C@H]5C(C)(C)[C@@H](O[C@@H]6OC[C@@H](O)[C@H](O)[C@H]6O)CC[C@@]56C[C@@]46CC[C@]2(C)[C@@H]13	–	–	–	inactive	inactive	inactive	inactive	inactive	inactive	–	–	inactive	inactive	inactive	–	inactive	inactive	inactive	–	–
CCC(Cl)C(Cl)C(Cl)CC(Cl)C(Cl)C(C)Cl (stereo unspecified)	48.6 µM (active)	inactive	inactive	inactive	inactive	inactive	inactive	inactive	inactive	inactive	inactive	–	inactive	–	inactive	inactive	inactive	inactive	inactive	inactive
CCCCCCCC/C=C/CCCCCCCC1=NCCN1CCO	inactive	inactive	inactive	inactive	inactive	inactive	inactive	inactive	inactive	inactive	–	inactive	–	inactive	inactive	inactive	inactive	inactive	–	–
